From ChEMBL document CHEMBL3988442, “University of Dundee, Small-Polar-MMV Screening Library” (2021) come the findings set out here.

Screen size: about 48,000 compounds; about 13,000 (27%) showed an effect of 50% or more. The list shows a part of the results.

This experiment deals with Wolbachia pipientis. Put plainly: Anti-Wolbachia Cell-Based Screen. It is filed as functional. Also on record: scale not given: in the data most compounds retested in dose-response had high values. As to conditions: 5 µM.
In the case of `Cc1nc(N2CCOCC2)nc2c1COCC21CCN(CC(C)C)C1` (centres undefined), the “Percent Effect” value is reported as 0.306%.

Take `CCOC(C)c1nc(CN2CCNCC2)cs1` (centres undefined): the “Percent Effect” value is 1.236%.

As to `Nc1cc(CCCNC(=O)NC2CC2)nn1-c1ccccc1`, the “Percent Effect” value is recorded as -28.53%.

Turning to `Cc1cnn(CC2CCN(CC(O)c3ccc(F)cc3)CC2)c1` (centres undefined), the “Percent Effect” value was -5.813%.

Regarding `Cc1noc(C)c1CN(C)CC1CCCN1c1cccnn1` (centres undefined), the “Percent Effect” value is listed as -0.05919%.

For the compound `Cc1cncnc1C1CCN(CC(N)=O)CC1`, the “Percent Effect” value came out at 132.7%.

In the case of `CCN(CC)C(=O)c1ccc(COc2ccccc2C#N)o1`, the “Percent Effect” value is listed as -6.305%.

For the compound `CC(C)Cc1ncc2c(n1)CN(C(=O)Cn1c(=O)oc3ccccc31)C2`, the “Percent Effect” value came out at -4.555%.

Regarding `O=C(NCc1ccc(N2CCSCC2)cc1)NCc1cc[nH]n1`, the “Percent Effect” value is reported as -6.382%.

Turning to `CC[C@@H](C)[C@@H](N)C(=O)Nc1cccc(-c2cnc(N(C)CCO)nc2)c1`, the “Percent Effect” value is given as 118.1%.

For `O=C(NCCc1nnc2n1CCC2)c1ccccc1OC1CCCC1`, the “Percent Effect” value is recorded as -0.3605%.

For `COCCN1CCc2cc(C(=O)NC(C)C)c(NCC(C)C)nc2CC1.O=C(O)C(F)(F)F.O=C(O)C(F)(F)F`, the “Percent Effect” value is listed as 1.817%.

For `CCOc1ccc(CN(C)C(=O)NC(C)c2nncn2C)cc1` (centres undefined), the “Percent Effect” value stood at -12.44%.

Consider `CN(Cc1ccc(Cl)cc1)C(=O)Nc1cnn(CC(N)=O)c1`, for which the “Percent Effect” value was 3.306%.

Consider `CCn1cnnc1C1CCN(C(=O)c2ccc(Cl)cc2OC)CC1`, for which the “Percent Effect” value amounted to 99.28%.

Consider `COCCCS(=O)(=O)N1CCN(C(=O)CO)CC1`, for which the “Percent Effect” value is given as -3.721%.

In the case of `CCN1CCC(CNCc2c[nH]nc2C(C)(C)C)C1.Cl` (centres undefined), the “Percent Effect” value is 95.83%.

For the compound `CCS(=O)(=O)c1ccc(N2CCC(NC(=O)C3CCCCC3)CC2)cc1`, the “Percent Effect” value is 14.13%.

Consider `Cc1ccc(CN2CC[C@@H]3OCCN(Cc4ccncc4)[C@H]3CC2)s1.O=C(O)C(F)(F)F.O=C(O)C(F)(F)F.O=C(O)C(F)(F)F`, for which the “Percent Effect” value was 91.24%.

On to `COCc1ccccc1C(=O)NCCCN1CCCC1C(=O)N(C)C` (centres undefined), for which the “Percent Effect” value turned out to be -20.3%.

Regarding `CC(=O)N1CCCC1c1cccc(Cc2ccccc2F)n1` (centres undefined), the “Percent Effect” value was found to be 1.098%.

Take `CNC(=O)N1CCC2(CC1)CN(C)Cc1cc(F)ccc12.Cl`: the “Percent Effect” value turned out to be 24.69%.

Consider `CCn1cc(NC(=O)C2CCN(Cc3nc(C(C)C)no3)CC2)cn1`, for which the “Percent Effect” value stood at 89.67%.

As to `COc1cccc(NC(=O)N(CCC(F)(F)F)C[C@H](O)CO)c1`, the “Percent Effect” value is recorded as -14.76%.

On to `Cl.c1cnc2c(c1)cc([C@H]1CCCO1)n2CCN1CCOCC1`, for which the “Percent Effect” value was -5.726%.

As for `Cc1csc([C@@H]2C[C@@H]3CCN(C(=O)c4cccn4C)C[C@H]3O2)n1`, the “Percent Effect” value is recorded as -10.26%.

As for `CCOc1ncccc1CNC(=O)c1csc(Br)c1`, the “Percent Effect” value came out at -22.46%.

In the case of `Cc1nc(NC(=O)c2c(-n3cnnn3)sc3c2CCCC3)sc1C`, the “Percent Effect” value was 119.6%.

In the case of `CC(=O)c1cccc(S(=O)(=O)N2CCC(c3n[nH]c(C)n3)CC2)c1`, the “Percent Effect” value was -14.04%.

On to `CNC(=O)[C@H]1C[C@@H]2CN(C(=O)c3ccncc3)C[C@@H]2N1S(C)(=O)=O.O=C(O)C(F)(F)F`, for which the “Percent Effect” value is given as 89.45%.

Turning to `CC1COCCN1C(=O)c1cccc(OCc2cscn2)c1` (centres undefined), the “Percent Effect” value is given as -3.154%.

On to `Nc1nc2c(c(NC(=O)Nc3ccc(Cl)c(Cl)c3)n1)CCCC2`, for which the “Percent Effect” value was 4.347%.

`O=C(CCn1ccc2ccc(F)cc21)/N=c1\[nH]nc(C2CCCO2)s1` (centres undefined): the “Percent Effect” value was found to be 105.1%.

For `CN(CCC(O)c1ccccc1)c1cc(C2CC2)ncn1` (centres undefined), the “Percent Effect” value came out at 7.591%.

Regarding `CCOCC(O)CN1CCN(C(=O)c2cc(Cl)ccc2F)CC1` (centres undefined), the “Percent Effect” value was determined as 107.8%.

Turning to `CN(C)S(=O)(=O)N1CCN(c2ccnc(N3CCCCC3)n2)CC1`, the “Percent Effect” value came out at 2.063%.

In the case of `Cc1ccc(S(=O)(=O)Nc2cccnc2O)cc1C`, the “Percent Effect” value was 0.1699%.

Consider `COCCCn1ccc(NC(=O)NCCCn2ccnc2)n1`, for which the “Percent Effect” value was 5.848%.

On to `Cc1ccc(CN2CCc3ncnc(-c4ccoc4)c3CC2)o1.O=C(O)C(F)(F)F`, for which the “Percent Effect” value was 105.9%.

In the case of `COCc1nnc(-c2cccc(C(=O)N(C)CC(C)(C)C)c2)o1`, the “Percent Effect” value was 1.349%.

Turning to `CN(C)C(C(=O)N1Cc2ccccc2C1)c1ccccc1F` (centres undefined), the “Percent Effect” value is on record as -6.272%.

Regarding `Cc1ccc(C(=O)N(C)S(C)(=O)=O)cc1Cl`, the “Percent Effect” value is -6.894%.

As to `CN(Cc1cnc(C(C)(C)C)nc1)Cc1nc2ccc(F)cc2[nH]1`, the “Percent Effect” value worked out at 92.92%.

Take `Cc1cccc(N2CCN(C(=O)Nc3cnn(CC(N)=O)c3)CC2)c1`: the “Percent Effect” value is given as -8.219%.

As for `O=C(O)C1(Cc2cc(-c3ccc(F)cc3)no2)CCOCC1`, the “Percent Effect” value is 104.3%.

Turning to `COc1ccc(CCNC(=O)CC(NC(N)=O)c2ccccc2)cc1` (centres undefined), the “Percent Effect” value is recorded as 5.015%.

Turning to `CC1CN(C(=O)CN(Cc2ccco2)Cc2cccs2)CCO1` (centres undefined), the “Percent Effect” value turned out to be 127.8%.

On to `O=C(Nc1ccc(OCc2cccc(F)c2)c(F)c1)C1COCCO1` (centres undefined), for which the “Percent Effect” value is listed as -24.38%.

With `c1cnc(OCc2nnc3n2CCN(CC2CC2)C3)nc1`, the “Percent Effect” value is on record as -18.49%.

As to `CN(C)C(=O)CC1CCOc2ccccc21` (centres undefined), the “Percent Effect” value is reported as -4.71%.

In the case of `Cc1nc[nH]c1CNC1CC(=O)N(CCc2cccc(Cl)c2)C1` (centres undefined), the “Percent Effect” value came to 94.18%.

Consider `Cc1ccc(C(=O)N2CCC3(CCN3Cc3ccc(F)cc3)C2)cn1.O=C(O)C(F)(F)F` (centres undefined), for which the “Percent Effect” value amounted to 111.6%.

On to `Cc1cc(F)ccc1S(=O)(=O)N(C)CC(N)=O`, for which the “Percent Effect” value is on record as -0.8212%.

As for `COCCNC(=O)c1cc2c(s1)CCN2C(=O)c1ccccc1`, the “Percent Effect” value is 3.263%.
